Measurements: PubChem BioAssay
Activity calls are given as the source filed them.

Experiments:
[1] = small molecules captured by biotinylated probe aFSTL3 – biochemical, small-molecule microarray, fluorescence 635/667, stem cell growth factor project, primary screen (AID 1064); conditions: higher = more signal;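 note: measures binding of the biotinylated anti-FSTL3 antibody to printed compounds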
[2] = binders from COS7 lysate, DM2A8 probe, primary screen, torsin A project, cell lysate, small-molecule microarray, fluorescence 635/667 (AID 1065); conditions: higher = more signal, COS7 lysate expressing mutant human TOR1A
[3] = small molecules captured by biotinylated probe aFGF2 – biochemical, small-molecule microarray, fluorescence 635/667, stem cell growth factor project, primary screen (AID 1067); conditions: higher = more signal;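 note: measures binding of biotinylated aFGF2 protein to printed compounds on slides; z-score merges feature fluorescence and signal-to-noise across triplicate slides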
[4] = small molecules captured by biotinylated probe aFGF10 – biochemical, small-molecule microarray, fluorescence 635/667, stem cell growth factor project, primary screen (AID 1071); conditions: higher = more signal;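 note: score merges 667 nm spot intensity and signal to noise from triplicate slides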
[5] = target: Neurogenic locus notch homolog protein 2 (Homo sapiens) (UniProt Q04721); assay: small molecules binding Notch2 protein – biochemical, small-molecule microarray, 635 nm fluorescence, stem cell growth factors, primary screen (AID 1073); conditions: higher = more signal
Chain of Neurogenic locus notch homolog protein 2 (Homo sapiens) (Q04721 whole entry, looked up, canonical isoform): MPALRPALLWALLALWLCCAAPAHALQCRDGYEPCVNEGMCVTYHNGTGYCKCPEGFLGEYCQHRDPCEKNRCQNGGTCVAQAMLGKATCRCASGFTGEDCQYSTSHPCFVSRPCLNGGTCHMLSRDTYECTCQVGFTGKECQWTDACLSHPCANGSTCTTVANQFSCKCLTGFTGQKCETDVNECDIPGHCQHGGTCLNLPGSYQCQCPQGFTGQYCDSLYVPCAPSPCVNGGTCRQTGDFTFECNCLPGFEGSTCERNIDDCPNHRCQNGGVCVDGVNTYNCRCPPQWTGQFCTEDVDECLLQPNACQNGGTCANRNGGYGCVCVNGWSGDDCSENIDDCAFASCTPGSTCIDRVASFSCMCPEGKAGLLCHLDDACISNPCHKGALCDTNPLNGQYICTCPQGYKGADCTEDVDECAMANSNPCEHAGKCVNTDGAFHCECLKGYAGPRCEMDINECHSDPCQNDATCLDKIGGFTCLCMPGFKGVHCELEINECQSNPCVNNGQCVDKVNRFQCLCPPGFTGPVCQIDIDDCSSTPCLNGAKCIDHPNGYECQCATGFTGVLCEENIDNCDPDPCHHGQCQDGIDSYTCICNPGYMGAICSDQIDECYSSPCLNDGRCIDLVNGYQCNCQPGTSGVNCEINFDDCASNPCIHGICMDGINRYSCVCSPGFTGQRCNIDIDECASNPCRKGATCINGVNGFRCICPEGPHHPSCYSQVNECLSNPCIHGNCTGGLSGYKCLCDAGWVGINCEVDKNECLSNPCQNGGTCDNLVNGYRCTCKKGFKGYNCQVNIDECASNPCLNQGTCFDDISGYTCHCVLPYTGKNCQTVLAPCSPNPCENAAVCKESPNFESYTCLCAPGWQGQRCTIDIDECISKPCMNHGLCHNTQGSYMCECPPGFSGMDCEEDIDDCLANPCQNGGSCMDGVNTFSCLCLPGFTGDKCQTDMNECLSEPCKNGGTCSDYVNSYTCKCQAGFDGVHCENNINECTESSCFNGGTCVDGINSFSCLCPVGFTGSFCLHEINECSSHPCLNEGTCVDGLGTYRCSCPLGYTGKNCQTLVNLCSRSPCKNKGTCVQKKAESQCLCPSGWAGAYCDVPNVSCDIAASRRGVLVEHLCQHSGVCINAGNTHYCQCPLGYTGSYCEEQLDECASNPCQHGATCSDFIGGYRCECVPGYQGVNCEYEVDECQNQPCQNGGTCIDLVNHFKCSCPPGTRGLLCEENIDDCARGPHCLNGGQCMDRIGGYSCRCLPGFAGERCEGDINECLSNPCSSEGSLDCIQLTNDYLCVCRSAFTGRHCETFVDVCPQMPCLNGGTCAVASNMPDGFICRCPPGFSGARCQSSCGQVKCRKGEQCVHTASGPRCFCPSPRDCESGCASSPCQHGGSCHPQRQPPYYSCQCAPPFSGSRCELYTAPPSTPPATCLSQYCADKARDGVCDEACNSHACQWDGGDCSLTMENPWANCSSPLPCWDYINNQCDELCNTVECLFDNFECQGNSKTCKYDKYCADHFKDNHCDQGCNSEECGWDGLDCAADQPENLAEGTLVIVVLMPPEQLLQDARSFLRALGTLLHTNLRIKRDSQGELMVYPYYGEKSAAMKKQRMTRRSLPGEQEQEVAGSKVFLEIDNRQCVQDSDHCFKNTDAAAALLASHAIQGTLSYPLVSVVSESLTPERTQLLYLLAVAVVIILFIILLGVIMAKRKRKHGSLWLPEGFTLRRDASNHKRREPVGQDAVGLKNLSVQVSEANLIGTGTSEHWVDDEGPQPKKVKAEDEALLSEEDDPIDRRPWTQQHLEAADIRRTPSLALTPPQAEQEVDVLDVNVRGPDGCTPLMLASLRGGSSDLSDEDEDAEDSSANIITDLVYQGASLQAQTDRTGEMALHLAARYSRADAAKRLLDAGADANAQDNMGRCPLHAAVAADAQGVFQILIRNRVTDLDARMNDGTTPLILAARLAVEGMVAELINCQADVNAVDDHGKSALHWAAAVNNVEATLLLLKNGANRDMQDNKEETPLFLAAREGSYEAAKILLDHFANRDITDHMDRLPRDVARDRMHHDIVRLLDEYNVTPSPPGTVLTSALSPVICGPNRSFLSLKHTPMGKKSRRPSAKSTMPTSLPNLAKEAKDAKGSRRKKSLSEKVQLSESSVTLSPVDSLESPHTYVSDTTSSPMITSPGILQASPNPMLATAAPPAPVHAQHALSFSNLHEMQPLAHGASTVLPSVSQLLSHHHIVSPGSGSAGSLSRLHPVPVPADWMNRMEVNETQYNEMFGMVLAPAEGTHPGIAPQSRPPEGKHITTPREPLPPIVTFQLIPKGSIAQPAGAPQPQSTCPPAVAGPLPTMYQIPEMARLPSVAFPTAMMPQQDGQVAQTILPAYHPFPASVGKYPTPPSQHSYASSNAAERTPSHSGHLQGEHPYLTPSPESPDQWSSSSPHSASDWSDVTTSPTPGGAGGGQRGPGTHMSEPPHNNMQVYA

[6] = target: Pro-neuregulin-1, membrane-bound isoform (Homo sapiens) (UniProt Q02297); assay: small molecules binding neuregulin-1 protein – biochemical, small-molecule microarray, fluorescence 635/667, psychiatric disease protein project, primary screen (AID 1075); conditions: NRG1 binding, 635 nm fluorescence, higher = more signal;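 note: score combines 667 nm spot fluorescence with signal to noise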
Chain of Pro-neuregulin-1, membrane-bound isoform (Homo sapiens) (Q02297 whole entry, looked up, the tested form may be a part, canonical isoform): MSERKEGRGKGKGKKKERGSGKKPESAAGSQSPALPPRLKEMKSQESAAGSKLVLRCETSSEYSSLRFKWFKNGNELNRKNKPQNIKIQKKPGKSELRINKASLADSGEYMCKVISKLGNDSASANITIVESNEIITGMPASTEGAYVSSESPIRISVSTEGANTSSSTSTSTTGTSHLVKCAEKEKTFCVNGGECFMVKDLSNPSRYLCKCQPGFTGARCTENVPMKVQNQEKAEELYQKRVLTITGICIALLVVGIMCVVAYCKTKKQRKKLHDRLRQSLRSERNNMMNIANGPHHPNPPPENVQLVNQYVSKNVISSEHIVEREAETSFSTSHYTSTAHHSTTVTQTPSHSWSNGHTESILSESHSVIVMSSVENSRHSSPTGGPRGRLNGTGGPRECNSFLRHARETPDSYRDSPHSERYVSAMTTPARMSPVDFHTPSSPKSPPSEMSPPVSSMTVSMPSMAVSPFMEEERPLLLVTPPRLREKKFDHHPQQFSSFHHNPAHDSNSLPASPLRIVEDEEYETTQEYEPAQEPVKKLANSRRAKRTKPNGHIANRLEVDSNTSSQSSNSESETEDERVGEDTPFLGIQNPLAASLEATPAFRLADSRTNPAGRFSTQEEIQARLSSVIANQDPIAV

[7] = test system: Neuregulin-1 EGF-like domain; assay: small molecules binding NRG1 EGF domain – biochemical, small-molecule microarray, 635 nm fluorescence, primary screen (AID 1081); conditions: higher = more signal;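 note: binding of the protein to compounds printed on small-molecule microarray slides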
[8] = FRG1 expression reporter modulators in myotubes – cell-based, C2C12 myotubes, firefly/Renilla luciferase, luminescence, FRG1 inhibition for FSHD, primary screen (AID 1084); conditions: FRG1 promoter luciferase, higher = more signal, called active from +8 up or from −8 down
[9] = small molecules captured by biotinylated probe aFST – biochemical, small-molecule microarray, fluorescence 635/667, stem cell growth factor project, primary screen (AID 1086); conditions: higher = more signal;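 note: score merges 667 nm fluorescence with signal-to-noise of each printed compound spot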
[10] = binders of probe aHhip on microarray, primary screen, stem cell growth factor project, biochemical, small-molecule microarray, fluorescence 635/667 (AID 1087); conditions: higher = more signal;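 note: score merges spot fluorescence at 667nm with spot signal to noise ratio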

| Compound | composite z-score [1] | composite z-score [2] | composite z-score [3] | composite z-score [4] | composite z-score [5] | composite z-score [6] | composite z-score [7] | z-score [8] | composite z-score [9] | composite z-score [10] |
| --- | --- | --- | --- | --- | --- | --- | --- | --- | --- | --- |
| C=C(CCCC)/C(=C/C[C@H](OC(=O)c1ccncc1)c1ccc(OCCO)cc1)c1cc(C(=O)OC)ccc1OC | -0.126 | 0.123 | -0.031 | 1.15 | 0.563 | 0.348 | 1.01 | 31.6 (active) | -0.348 | -0.195 |
| COCCCNC(=O)[C@@H]1c2ccccc2C(=O)N(Cc2ccccc2OC)[C@H]1c1ccc(CO)cc1 | -0.169 | 0.64 | -0.0021 | 0.584 | 0.239 | 1.8 | 1.34 | -1.57 (inactive) | -0.0311 | -0.0645 |
| CC(C)(C)OC(=O)CC[C@@]1(C(=O)N2CCCCC2)N=C(c2ccc(OCCCO)cc2)O[C@@H]1c1ccccc1 | 0.249 | 0.615 | 0.171 | 0.783 | 1.68 | 1.72 | 1.23 | -3.24 (inactive) | 1.12 | -0.0618 |
| C=C(CCCC)/C(=C/C[C@H](OC(C)=O)c1ccc(OCCO)cc1)c1cnc2ccccc2c1 | -0.173 | 0.641 | -0.115 | 0.372 | 1.21 | 1.32 | 1.18 | -0.851 (inactive) | 0.703 | -0.0672 |
| COc1cc(CO)cc(I)c1O[C@H]1C=C(C(=O)NCCO)C[C@@H](NC[C@@H]2CCCO2)[C@@H]1O | -0.281 | 0.445 | -0.085 | 0.674 | 0.041 | 0.625 | 1.09 | -0.225 (inactive) | 0.59 | -0.169 |
| CS(=O)(=O)CCOC(=O)C1=CC(CCCO)=CC(c2ccc(CN3CCCC3)cc2)N(Cc2cccc(OC(F)(F)F)c2)C=C1C(=O)OCCS(C)(=O)=O (stereo not given) | 0.384 | 0.851 | 0.0036 | 0.952 | 0.978 | 0.691 | 0.909 | 0.173 (inactive) | 0.66 | 0.154 |
| C=CC[C@@]1(C(=O)N2CCCCC2)N=C(c2ccc(OCCCO)cc2)O[C@@H]1c1ccccc1CN=[N+]=[N-] | 0.134 | 0.432 | 0.084 | 0.378 | 1.6 | 1.8 | 1.32 | -1.43 (inactive) | 0.938 | -0.219 |
| COc1cc2c(cc1O)C(c1cccs1)N(Cc1ccc([N+](=O)[O-])o1)CC2 (stereo not given) | -0.116 | 1.85 | -0.0265 | 0.724 | 0.881 | 1.54 | 0.387 | -1.63 (inactive) | 0.583 | -0.0994 |
| COc1ccc(CCNC(=O)[C@@]2(c3ccc([N+](=O)[O-])cc3)CC(=O)N(CC34CC5CC(CC(C5)C3)C4)[C@@H]2c2ccc(CO)cc2I)cc1 | -0.235 | 1 | 0.0569 | 0.377 | 0.6 | 1.09 | 1.2 | -1.64 (inactive) | -0.0217 | -0.446 |
| O=C(O)[C@@]1(CCS(=O)(=O)c2ccccc2)N=C(c2ccc(OCCCO)cc2)O[C@H]1c1ccccc1 | 0.132 | -0.0272 | 0.0654 | -0.029 | 0.604 | 1.62 | 1.06 | 2.18 (inactive) | 0.38 | -0.0994 |
| O=C1[C@H]2C=C(Br)[C@H](C[C@@H]2OCCCCCCO)[C@@]12CO2 | 0.125 | 0.629 | -0.0443 | -0.0632 | -0.565 | -0.429 | -0.394 | -0.0205 (inactive) | 0.0363 | 0.122 |
| C=C(CCCC)C(=O)CC[C@@H](OC(C)=O)c1ccc(CO)o1 | -0.327 | 0.349 | -0.0729 | 0.726 | -0.426 | -0.306 | -0.0318 | 0.514 (inactive) | 0.911 | 0.0505 |
| CC=CC(O)C1C=CC2C(=O)N(C)C(=O)C2N1N(c1ccccc1)c1ccccc1 (stereo not given) | -0.108 | 0.273 | -0.0567 | 0.367 | 1.44 | 0.837 | 1.12 | 0.621 (inactive) | -0.132 | -0.201 |
| C=CC[C@]12N=C(c3ccc(OCCCO)cc3)O[C@H]1c1ccccc1N(CCS(=O)(=O)c1ccccc1)C2=O | 0.288 | -0.312 | 0.0124 | -0.0268 | 1.07 | 1.13 | 1.32 | -3.1 (inactive) | 0.0964 | -0.3 |
| C=CCOC(=O)[C@H]1[C@@H]2C(=O)O[C@@H](c3ccccc3)[C@@H](c3ccccc3)N2[C@@H](c2ccc(OCCOC(=O)[C@H]3C[C@H]4C(=O)N[C@@H](CCCCN(C)C)C(=O)N4[C@H]3c3cccc(OCCO)c3)cc2)[C@]12C(=O)Nc1ccc(I)cc12 | -0.756 | 0.67 | -0.0659 | 0.527 | 0.914 | 0.605 | 1.3 | 0.0721 (inactive) | 0.405 | -0.179 |
| CCCCN1CC=CC23O[C@@H]4C=CCOC(=O)[C@@H]4[C@H]2C(=O)N(CCCCCCO)[C@@H]3C1=O (stereo not given in full) | 1.22 | -0.64 | -0.141 | -1.34 | -1.86 | 1.01 | 1.3 | -0.0048 (inactive) | -0.581 | -0.134 |
| COC(=O)c1c(CC[C@@H](CO)NC(=O)NCCc2c[nH]c3ccccc23)oc(C(=O)Cc2ccccc2)c1C(=O)OC | -0.379 | 0.488 | 0.0858 | 0.203 | 0.0378 | -0.0379 | 0.939 | 1.49 (inactive) | 0.224 | 0.0036 |
